From PubChem BioAssay (NCI)
Compounds without any hit were thinned out: in the full panel of roughly 79,000, 15% have a hit. Active and inactive are the calls of the source. Rule as the data show it: active = growth inhibition above about 70%; inactive = the rest.

Assays:
[1] = NCI Yeast Anticancer Drug Screen. Data for the rad50 strain (AID 155);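 also: 0% = growth of vehicle-only cultures of the same strain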; conditions: S. cerevisiae rad50 strain growth inhibition, active compounds read high
In short: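 Growth of the mutant yeast was measured after compound exposure and referenced to vehicle-treated cultures.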

[2] = NCI Yeast Anticancer Drug Screen. Data for the mec2-1 strain (AID 157); conditions: S. cerevisiae mec2-1 strain, active compounds read high
In short: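 mec2-1 yeast strain, carrying an alteration in DNA damage repair or cell cycle control, was exposed to compounds; growth inhibition was measured relative to vehicle-treated controls.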

[3] = NCI Yeast Anticancer Drug Screen. Data for the sgs1 mgt1 strain (AID 161);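 also: 0% = growth of cultures given vehicle only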; conditions: S. cerevisiae sgs1 mgt1 strain, active compounds read high
In short: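 This yeast growth screen uses a strain with defined DNA-repair lesions; compound-treated growth is compared with vehicle-treated growth.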

[4] = NCI Yeast Anticancer Drug Screen. Data for the cln2 rad14 strain (AID 165);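 also: 0% = growth equal to vehicle treated cultures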; conditions: S. cerevisiae cln2 rad14 strain, active compounds read high
In short: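 Yeast carrying cln2 and rad14 alterations (cell cycle control and DNA damage repair) were exposed to compounds. Growth inhibition was measured against vehicle-treated controls.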

[5] = NCI Yeast Anticancer Drug Screen. Data for the bub3 strain (AID 167); conditions: S. cerevisiae bub3 mutant strain, active compounds read high
In short: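 Whole-cell yeast assay. The mutant strain was incubated with compounds, and growth inhibition was determined by comparison with vehicle-treated cells.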

[6] = NCI Yeast Anticancer Drug Screen. Data for the mlh1 rad18 strain (AID 175); conditions: S. cerevisiae mlh1 rad18 strain growth inhibition, active compounds read high
In short: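 Growth inhibition of the yeast strain was measured after compound exposure and expressed relative to vehicle-treated controls. The strain carries defined defects in DNA damage repair.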

[7] = at 5.0 µM (retest, dose inferred, filed as 0.5)
[8] = at 50.0 µM (retest, dose inferred, filed as 5.0)

Measured: growth inhibition

FC(F)(F)c1ccc(-c2ccc(OCCN3CCCC3)cc2)cc1
inactive: [1]; [7] 30% | [1]; [8] 50% | [2]; [7] 13% | [2]; [8] 50% | [3]; [7] 25% | [4]; [7] 28% | [4]; [8] 40% | [5]; [7] 26% | [5]; [8] 62% | [6]; [7] 29% | [6]; [8] 68%
active: [1]; at 50.0 µM 98.6% | [2]; at 50.0 µM 99.5% | [3]; [8] 88% | [3]; at 50.0 µM 99.4% | [4]; at 50.0 µM 99.1% | [5]; at 50.0 µM 99.4% | [6]; at 50.0 µM 99.3%

COc1ccc(N=Nc2ccc3oc(=O)c(C(=O)Nc4ccc(Cl)cc4)cc3c2)cc1
inactive: [1]; [7] 29% | [2]; [7] 16% | [3]; [7] 0% | [4]; [7] 16% | [5]; [7] 14% | [6]; [7] 33%
active: [1]; [8] 98% | [1]; at 50.0 µM 98.5% | [2]; [8] 98% | [2]; at 50.0 µM 98.9% | [3]; [8] 98% | [3]; at 50.0 µM 98.3% | [4]; [8] 98% | [4]; at 50.0 µM 98.3% | [5]; [8] 97% | [5]; at 50.0 µM 98.8% | [6]; [8] 99% | [6]; at 50.0 µM 98.7%

CCC(C)(C)NCCCCCNc1cc(OC)cc2cccnc12
active: [1]; at 50.0 µM 76.2% | [5]; at 50.0 µM 79%
inactive: [1]; [7] -2% | [1]; [8] 67% | [2]; [7] -5% | [2]; [8] 0% | [2]; at 50.0 µM 40.2% | [3]; [7] 4% | [3]; [8] 22% | [3]; at 50.0 µM 56.4% | [5]; [7] 6% | [5]; [8] 36% | [6]; [7] 2% | [6]; [8] 16% | [6]; at 50.0 µM 68.8%

O=C(CCBr)NC(=O)Oc1cccc2ccccc12
active: [1]; at 50.0 µM 87.2% | [2]; at 50.0 µM 97.2% | [3]; at 50.0 µM 91.3% | [5]; at 50.0 µM 85.6% | [6]; at 50.0 µM 95.3%
inactive: [1]; [7] 1% | [1]; [8] 17% | [2]; [7] 1% | [2]; [8] 29% | [3]; [7] 5% | [3]; [8] 55% | [4]; [7] 4% | [4]; [8] 11% | [4]; at 50.0 µM 28.1% | [5]; [7] -8% | [5]; [8] 18% | [6]; [7] 2% | [6]; [8] 65%

C/C=C/C=N/N(c1nnc(-c2ccccc2)c(-c2ccccc2)n1)S(=O)(=O)c1ccc(C)cc1
inactive: [1]; [7] 58% | [1]; [8] 58% | [2]; [7] 29% | [2]; [8] 29% | [4]; [7] 38% | [4]; [8] 38% | [5]; [7] 52% | [5]; [8] 52% | [6]; [7] 34% | [6]; [8] 34%
active: [1]; at 50.0 µM 92.2% | [2]; at 50.0 µM 91.3% | [4]; at 50.0 µM 90% | [5]; at 50.0 µM 92.3% | [6]; at 50.0 µM 91.5%

CSCCC(NC(=O)C(CCSC)NS(=O)(=O)Cc1ccccc1)C(=O)O (stereo not drawn)
inactive: [1]; [7] -6% | [1]; [8] -4% | [2]; [7] -4% | [2]; [8] -3% | [3]; [7] -6% | [3]; [8] -6% | [3]; at 50.0 µM 48.5% | [5]; [7] -4% | [5]; [8] -3% | [6]; [7] -4% | [6]; [8] -5%
active: [1]; at 50.0 µM 98.9% | [2]; at 50.0 µM 99.6% | [5]; at 50.0 µM 99.2% | [6]; at 50.0 µM 99.2%

CN(C)c1ccc(C=Nc2cnc3ccccc3c2)cc1
inactive: [1]; [7] -10% | [1]; [8] 10% | [1]; at 50.0 µM -54.4% | [2]; [7] -5% | [2]; [8] -13% | [2]; at 50.0 µM -14.3% | [3]; [7] -4% | [3]; [8] -1% | [3]; at 50.0 µM -3.05% | [4]; [7] -32% | [4]; [8] -14% | [4]; at 50.0 µM -43.7% | [5]; [7] 2% | [5]; [8] 5% | [5]; at 50.0 µM -3.65% | [6]; [7] 0% | [6]; [8] 10% | [6]; at 50.0 µM -6.35%

Oc1ccc(C/C=C/c2ccccc2)cc1O
inactive: [1]; [7] 3% | [1]; at 50.0 µM 56.8% | [2]; [7] 4% | [3]; [7] 13% | [3]; at 50.0 µM 47.8% | [4]; [7] -7% | [5]; [7] -1% | [6]; [7] 9%
active: [1]; [8] 98% | [2]; [8] 99% | [2]; at 50.0 µM 99.1% | [3]; [8] 99% | [4]; [8] 98% | [4]; at 50.0 µM 98.8% | [5]; [8] 98% | [5]; at 50.0 µM 99.2% | [6]; [8] 98% | [6]; at 50.0 µM 99.2%

COc1ccc(/C(C#N)=C/c2ccncc2)cc1
active: [1]; at 50.0 µM 73.2% | [5]; at 50.0 µM 77.4%
inactive: [1]; [7] 1% | [1]; [8] 28% | [2]; [7] -49% | [2]; [8] 14% | [2]; at 50.0 µM 39.2% | [3]; [7] -2% | [3]; [8] 28% | [3]; at 50.0 µM 68% | [4]; [7] 4% | [4]; [8] 23% | [4]; at 50.0 µM 46.4% | [5]; [7] 7% | [5]; [8] 67% | [6]; [7] -3% | [6]; [8] 28% | [6]; at 50.0 µM 51.3%

COC12C(COC(N)=O)C3=C(C(=O)C(C)=C(N)C3=O)N1CC1C2N1C(=O)/C=C/c1ccccc1 (stereo not drawn)
active: [1]; [8] 72% | [1]; at 50.0 µM 73.7% | [2]; [8] 82% | [2]; at 50.0 µM 70.7% | [3]; [8] 87% | [3]; at 50.0 µM 85.7% | [5]; at 50.0 µM 72.4% | [6]; [8] 90% | [6]; at 50.0 µM 87%
inactive: [1]; [7] 11% | [2]; [7] 13% | [3]; [7] 24% | [5]; [7] 2% | [5]; [8] 66% | [6]; [7] 27%
